In the supplement of paper PMC10849652:
Targets with a hit are over-represented here; the source holds about 8,800 in all. About 0.5% of all pairs of compound and target were hits.

Tests used:
Assay in all cases: log2 fold change, soluble protein after heating vs DMSO (PISA); higher = thermal stabilisation; K562 lysate, 10 uM; active = over 0.2 and 3.5 SD of the protein, either way, in both replicates (recomputed)
[1] = compound: Cc1sc2c(c1C)C(c1ccc(Cl)cc1)=N[C@@H](CC(=O)OC(C)(C)C)c1nnc(C)n1-2
Procedure, shortened: (§1)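 K562 pellets were dounce-homogenised in PBS pH 7.4 with 1 mM MgCl2, and the crude extract at 1 mg/mL protein was treated with 10 μM compound for 30 min. Aliquots were heated for 3 min across 48°C-58°C, pooled, and brought to 0.5% NP-40 at 4°C; soluble protein was the supernatant after 21,000xg for 90 min. Soluble protein was quantified by TMTpro 16plex LC-MS/MS with channel sums equalised, and reported as log2 fold change in thermal stability against DMSO controls, with values from duplicates.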

[2] = compound: c1ccc([C@@H]2C[C@H]2NC2CCNCC2)cc1
Procedure, shortened: as §1

[3] = compound: C1=CC=C(C=C1)[C@H](COC2=CC3=C(C=C2)NC(=O)N3)NC(=O)C4=CC=CN(C4=O)CC5=CC(=C(C=C5)F)F
Procedure, shortened: as §1

[4] = compound: CC1=C(SC2=C1C(=N[C@H](C3=NN=C(N32)C)CC(=O)N)C4=CC=C(C=C4)Cl)C
Procedure, shortened: as §1

[5] = compound: CC1=C2C(=CC=C1)N=C(N(C2=O)C3=CC=CC=C3C)CN4C=NC5=C(N=CN=C54)N
Procedure, shortened: as §1

Measured: log2 fold change

PARD3B (UniProt Q8TEW8)
inactive: [1] 0.138 | [2] -0.085

NIT2 (UniProt Q9NQR4)
inactive: [3] -0.033 | [4] 0.017 | [5] 0.027 | [1] -0.007 | [2] 0.058

NACC1 (UniProt Q96RE7)
inactive: [3] 0.013 | [4] -0.004 | [5] 0.027 | [1] 0.013 | [2] 0.033

MYLK (UniProt Q15746)
inactive: [3] -0.038 | [4] -0.161 | [5] -0.008 | [2] 0.123

P2RY1 (UniProt P47900)
inactive: [3] -0.153 | [4] 0.163 | [1] -0.047 | [2] -0.022

NARS2 (UniProt Q96I59)
inactive: [3] 0.013 | [4] 0.024 | [5] 0.092 | [1] 0.053 | [2] -0.05

MYO10 (UniProt Q9HD67)
inactive: [3] -0.122 | [4] 0.104 | [5] 0.165 | [2] 0.024

NRIP1 (UniProt P48552)
inactive: [3] 0.058 | [4] 0.112 | [1] -0.071 | [2] -0.069

MXRA7 (UniProt P84157)
inactive: [5] -0.05 | [1] -0.106 | [2] -0.062

NFATC2IP (UniProt Q8NCF5)
UniProt Q8NCF5, sequence (Q8NCF5 whole entry, looked up): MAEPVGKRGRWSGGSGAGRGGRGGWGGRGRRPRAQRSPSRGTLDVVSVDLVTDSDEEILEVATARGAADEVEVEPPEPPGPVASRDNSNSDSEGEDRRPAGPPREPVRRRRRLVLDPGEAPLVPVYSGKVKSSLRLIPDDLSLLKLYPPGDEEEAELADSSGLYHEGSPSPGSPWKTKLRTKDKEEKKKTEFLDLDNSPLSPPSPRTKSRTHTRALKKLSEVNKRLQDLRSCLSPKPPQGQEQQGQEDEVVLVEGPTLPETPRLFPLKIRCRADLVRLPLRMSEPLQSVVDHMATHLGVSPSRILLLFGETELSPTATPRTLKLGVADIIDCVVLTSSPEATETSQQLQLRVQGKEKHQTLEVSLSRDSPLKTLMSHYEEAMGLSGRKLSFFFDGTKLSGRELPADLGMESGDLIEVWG
inactive: [3] 0.012 | [4] -0.01 | [5] 0.009 | [1] 0.138 | [2] 0.049

NEBL (UniProt O76041)
UniProt O76041, sequence (O76041 whole entry, looked up): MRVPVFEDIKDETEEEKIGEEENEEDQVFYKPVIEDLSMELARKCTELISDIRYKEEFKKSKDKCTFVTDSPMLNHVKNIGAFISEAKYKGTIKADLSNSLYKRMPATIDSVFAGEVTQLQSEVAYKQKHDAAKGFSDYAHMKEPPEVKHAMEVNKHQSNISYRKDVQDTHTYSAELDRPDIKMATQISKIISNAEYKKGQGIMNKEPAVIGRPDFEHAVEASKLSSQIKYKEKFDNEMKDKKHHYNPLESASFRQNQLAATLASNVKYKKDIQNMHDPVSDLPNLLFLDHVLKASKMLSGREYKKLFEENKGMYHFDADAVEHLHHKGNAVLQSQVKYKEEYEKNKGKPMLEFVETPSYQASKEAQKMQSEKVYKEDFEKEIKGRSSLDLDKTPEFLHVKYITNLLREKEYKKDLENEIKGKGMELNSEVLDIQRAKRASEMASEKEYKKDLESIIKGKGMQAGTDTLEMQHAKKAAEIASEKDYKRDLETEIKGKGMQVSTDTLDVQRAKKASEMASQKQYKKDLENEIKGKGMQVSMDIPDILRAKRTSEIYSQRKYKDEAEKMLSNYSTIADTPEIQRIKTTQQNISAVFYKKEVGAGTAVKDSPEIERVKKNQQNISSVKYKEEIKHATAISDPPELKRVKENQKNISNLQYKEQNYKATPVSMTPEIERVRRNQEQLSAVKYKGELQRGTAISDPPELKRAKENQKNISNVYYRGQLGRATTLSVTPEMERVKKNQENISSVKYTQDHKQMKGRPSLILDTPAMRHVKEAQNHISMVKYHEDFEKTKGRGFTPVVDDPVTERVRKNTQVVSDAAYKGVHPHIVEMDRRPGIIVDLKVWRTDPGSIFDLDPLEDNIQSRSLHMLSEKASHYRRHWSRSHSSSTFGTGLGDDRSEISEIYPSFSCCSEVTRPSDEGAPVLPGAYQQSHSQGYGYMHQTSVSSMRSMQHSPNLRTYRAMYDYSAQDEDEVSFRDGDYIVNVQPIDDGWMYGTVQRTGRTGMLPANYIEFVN
inactive: [3] -0.074 | [4] 0.011 | [5] 0.047 | [1] 0.043 | [2] 0.014

PAGE2B (UniProt Q5JRK9)
UniProt Q5JRK9, sequence (Q5JRK9 whole entry, looked up): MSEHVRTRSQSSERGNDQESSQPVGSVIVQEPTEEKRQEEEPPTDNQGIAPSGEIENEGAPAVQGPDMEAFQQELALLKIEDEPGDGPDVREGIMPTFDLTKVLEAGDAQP
inactive: [5] -0.031 | [1] -0.072 | [2] 0.182

NUMB isoform 2 (UniProt P49757)
inactive: [1] -0.207

NFATC2 (UniProt Q13469)
inactive: [3] 0.027 | [4] 0.073 | [5] 0.064 | [1] 0.031 | [2] -0.1

OSBPL1A (UniProt Q9BXW6)
inactive: [3] -0.089 | [4] 0.007 | [1] -0.144 | [2] -0.084

MTA2 (UniProt O94776)
inactive: [3] 0 | [4] 0.015 | [5] -0.004 | [1] 0.015 | [2] 0.031

MYCBP (UniProt Q99417)
inactive: [3] 0.043 | [4] -0.087 | [5] -0.013 | [1] -0.022 | [2] -0.27

NSUN7 (UniProt Q8NE18)
inactive: [3] -0.144 | [4] -0.046 | [5] 0.06 | [2] -0.081

MYBL2 (UniProt P10244)
inactive: [5] -0.01 | [1] 0.047
active: [2] 0.326

NUF2 (UniProt Q9BZD4)
inactive: [3] -0.03 | [4] 0.008 | [5] 0.018 | [1] 0.007 | [2] 0.016

NUP98 (UniProt P52948)
UniProt P52948, sequence (P52948 whole entry, looked up): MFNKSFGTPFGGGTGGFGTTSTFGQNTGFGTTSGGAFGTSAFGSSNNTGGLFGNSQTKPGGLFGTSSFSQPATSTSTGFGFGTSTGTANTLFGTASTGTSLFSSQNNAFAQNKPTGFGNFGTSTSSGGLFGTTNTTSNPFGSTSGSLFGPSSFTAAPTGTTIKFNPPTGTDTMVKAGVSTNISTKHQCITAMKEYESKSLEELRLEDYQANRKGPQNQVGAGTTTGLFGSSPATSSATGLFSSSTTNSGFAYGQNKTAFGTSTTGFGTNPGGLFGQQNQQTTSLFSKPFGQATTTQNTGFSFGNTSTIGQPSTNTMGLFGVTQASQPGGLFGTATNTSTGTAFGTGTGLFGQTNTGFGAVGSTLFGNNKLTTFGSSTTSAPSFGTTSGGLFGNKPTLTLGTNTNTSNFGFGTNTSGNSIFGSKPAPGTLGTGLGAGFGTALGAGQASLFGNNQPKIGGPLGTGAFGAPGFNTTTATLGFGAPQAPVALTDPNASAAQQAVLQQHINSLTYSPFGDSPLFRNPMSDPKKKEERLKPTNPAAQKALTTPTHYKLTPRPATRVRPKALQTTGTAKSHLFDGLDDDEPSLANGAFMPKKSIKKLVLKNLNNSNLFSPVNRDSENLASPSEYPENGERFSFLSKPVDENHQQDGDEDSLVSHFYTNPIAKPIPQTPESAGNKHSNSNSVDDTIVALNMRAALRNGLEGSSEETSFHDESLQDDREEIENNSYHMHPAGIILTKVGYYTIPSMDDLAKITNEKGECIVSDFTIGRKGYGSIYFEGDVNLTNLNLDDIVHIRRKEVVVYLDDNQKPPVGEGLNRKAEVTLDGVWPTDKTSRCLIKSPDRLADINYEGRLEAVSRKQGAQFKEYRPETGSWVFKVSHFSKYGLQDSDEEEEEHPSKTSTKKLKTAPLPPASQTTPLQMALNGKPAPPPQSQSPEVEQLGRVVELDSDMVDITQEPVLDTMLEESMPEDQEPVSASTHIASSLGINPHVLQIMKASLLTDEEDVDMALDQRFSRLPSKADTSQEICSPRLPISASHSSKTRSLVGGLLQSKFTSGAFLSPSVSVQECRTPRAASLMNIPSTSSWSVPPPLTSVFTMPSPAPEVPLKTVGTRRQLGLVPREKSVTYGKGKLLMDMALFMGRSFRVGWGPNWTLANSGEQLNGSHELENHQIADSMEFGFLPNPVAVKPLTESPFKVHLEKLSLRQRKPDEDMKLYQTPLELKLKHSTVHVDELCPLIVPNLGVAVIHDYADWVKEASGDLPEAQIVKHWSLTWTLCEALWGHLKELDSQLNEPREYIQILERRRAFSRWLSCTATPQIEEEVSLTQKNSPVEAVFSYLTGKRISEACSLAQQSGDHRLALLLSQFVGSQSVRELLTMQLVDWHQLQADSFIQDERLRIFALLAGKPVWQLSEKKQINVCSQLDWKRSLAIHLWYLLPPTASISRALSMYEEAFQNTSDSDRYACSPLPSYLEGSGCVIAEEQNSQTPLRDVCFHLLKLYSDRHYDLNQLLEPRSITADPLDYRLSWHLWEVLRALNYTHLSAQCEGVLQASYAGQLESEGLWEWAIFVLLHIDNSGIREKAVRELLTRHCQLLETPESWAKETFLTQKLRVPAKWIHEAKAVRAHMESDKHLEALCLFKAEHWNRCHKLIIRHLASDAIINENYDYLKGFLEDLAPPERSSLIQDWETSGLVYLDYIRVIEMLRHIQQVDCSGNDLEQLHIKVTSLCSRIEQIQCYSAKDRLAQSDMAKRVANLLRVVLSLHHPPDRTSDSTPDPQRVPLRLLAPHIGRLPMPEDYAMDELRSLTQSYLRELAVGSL
inactive: [3] -0.018 | [4] -0.03 | [5] 0.037 | [1] 0.052 | [2] -0.003

MTHFD1L (UniProt B7ZM99)
inactive: [3] -0.039 | [4] 0.025 | [5] 0.06 | [1] 0.025 | [2] 0.049

NFATC4 isoform 2 (UniProt Q14934)
UniProt Q14934, sequence (Q14934 whole entry, looked up): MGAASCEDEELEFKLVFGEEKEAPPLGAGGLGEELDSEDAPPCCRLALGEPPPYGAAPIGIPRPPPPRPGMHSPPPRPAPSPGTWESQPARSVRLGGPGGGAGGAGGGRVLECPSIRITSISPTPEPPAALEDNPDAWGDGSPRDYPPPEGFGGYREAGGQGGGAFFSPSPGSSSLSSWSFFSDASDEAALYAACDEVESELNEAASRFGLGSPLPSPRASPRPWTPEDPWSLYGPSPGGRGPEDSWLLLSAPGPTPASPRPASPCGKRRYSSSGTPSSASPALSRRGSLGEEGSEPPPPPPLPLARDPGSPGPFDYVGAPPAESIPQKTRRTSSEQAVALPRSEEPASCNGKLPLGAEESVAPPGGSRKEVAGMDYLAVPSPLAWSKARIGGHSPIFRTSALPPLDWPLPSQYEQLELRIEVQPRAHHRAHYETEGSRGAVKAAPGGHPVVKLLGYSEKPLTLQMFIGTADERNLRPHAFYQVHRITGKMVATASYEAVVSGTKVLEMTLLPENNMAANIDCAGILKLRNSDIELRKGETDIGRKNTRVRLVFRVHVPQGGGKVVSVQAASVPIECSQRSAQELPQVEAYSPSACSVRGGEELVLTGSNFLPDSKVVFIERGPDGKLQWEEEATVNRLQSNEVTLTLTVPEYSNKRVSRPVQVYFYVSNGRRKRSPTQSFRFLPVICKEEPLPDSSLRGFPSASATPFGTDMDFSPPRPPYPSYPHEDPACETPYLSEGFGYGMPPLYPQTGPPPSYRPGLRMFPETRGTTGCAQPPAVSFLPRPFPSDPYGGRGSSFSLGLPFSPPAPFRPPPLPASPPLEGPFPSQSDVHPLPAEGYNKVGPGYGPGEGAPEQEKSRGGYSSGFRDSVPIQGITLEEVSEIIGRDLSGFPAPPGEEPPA
inactive: [3] -0.077 | [4] 0.015 | [5] 0 | [1] -0.112 | [2] -0.197

MT-ATP8 (UniProt P03928)
UniProt P03928, sequence (P03928 whole entry, looked up): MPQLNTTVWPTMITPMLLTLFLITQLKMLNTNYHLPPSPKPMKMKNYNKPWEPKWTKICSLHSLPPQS
inactive: [3] -0.057 | [4] 0.052 | [5] 0.082 | [2] 0.104

PAPOLG (UniProt Q9BWT3)
UniProt Q9BWT3, sequence (Q9BWT3 whole entry, looked up): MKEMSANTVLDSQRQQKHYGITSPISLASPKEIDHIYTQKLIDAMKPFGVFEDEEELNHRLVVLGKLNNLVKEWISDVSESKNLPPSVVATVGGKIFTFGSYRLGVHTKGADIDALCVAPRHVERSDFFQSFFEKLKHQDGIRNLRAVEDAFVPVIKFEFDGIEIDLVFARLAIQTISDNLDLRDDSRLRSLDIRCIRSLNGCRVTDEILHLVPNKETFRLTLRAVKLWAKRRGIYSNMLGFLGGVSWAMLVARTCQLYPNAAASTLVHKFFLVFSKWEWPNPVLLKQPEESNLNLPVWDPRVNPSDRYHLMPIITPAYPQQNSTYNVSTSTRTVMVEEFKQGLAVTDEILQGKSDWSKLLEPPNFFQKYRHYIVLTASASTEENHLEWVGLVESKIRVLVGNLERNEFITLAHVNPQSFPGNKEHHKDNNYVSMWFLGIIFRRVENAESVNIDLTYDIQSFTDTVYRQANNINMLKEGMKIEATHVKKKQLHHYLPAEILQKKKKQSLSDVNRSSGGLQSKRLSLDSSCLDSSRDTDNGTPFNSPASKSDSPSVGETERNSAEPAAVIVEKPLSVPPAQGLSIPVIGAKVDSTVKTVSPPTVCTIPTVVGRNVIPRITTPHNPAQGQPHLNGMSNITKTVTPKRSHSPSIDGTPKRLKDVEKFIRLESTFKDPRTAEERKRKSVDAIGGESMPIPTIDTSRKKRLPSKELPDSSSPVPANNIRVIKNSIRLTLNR
inactive: [5] 0.064 | [1] 0.074 | [2] -0.107

OAT (UniProt P04181)
inactive: [3] 0.029 | [4] 0.031 | [5] 0.038 | [1] 0.034 | [2] -0.018
